Bioassay records as filed in PubChem BioAssay.
Only some compounds are listed: those with a hit (about 14% of all), similar ones and a draw of the others.
USP28 inh: inhibitors of human USP28 deubiquitinase; Q96RU2; purified USP28, Ub-rhodamine cleavage fluorescence, 30 min; inhibition, % at 25 µM; 47,000 compounds, 3% hits; AID 1645857
USP30 block: human USP30 deubiquitinase inhibition | Q70CQ3 | purified USP30, Ub-rhodamine cleavage fluorescence | inhibition, % at 25 µM | 47,000 compounds, 5.3% hits | AID 1645860
Target sequence (Q70CQ3 whole entry, looked up): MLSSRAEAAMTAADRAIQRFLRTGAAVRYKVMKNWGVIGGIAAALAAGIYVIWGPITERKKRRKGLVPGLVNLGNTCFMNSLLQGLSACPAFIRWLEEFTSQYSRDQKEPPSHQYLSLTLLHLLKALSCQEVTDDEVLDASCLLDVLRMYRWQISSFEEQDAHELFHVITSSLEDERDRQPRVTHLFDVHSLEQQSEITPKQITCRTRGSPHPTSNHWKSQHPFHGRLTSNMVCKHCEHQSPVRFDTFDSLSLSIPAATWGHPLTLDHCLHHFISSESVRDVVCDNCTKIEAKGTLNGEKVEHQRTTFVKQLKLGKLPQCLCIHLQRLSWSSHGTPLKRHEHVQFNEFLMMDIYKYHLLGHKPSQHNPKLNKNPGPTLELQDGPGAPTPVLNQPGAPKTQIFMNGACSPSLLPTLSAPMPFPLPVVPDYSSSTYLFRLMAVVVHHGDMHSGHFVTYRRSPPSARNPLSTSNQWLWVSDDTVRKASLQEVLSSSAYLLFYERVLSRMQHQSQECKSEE
USP17 block: human USP17-like deubiquitinase inhibition; purified USP17, Ub-rhodamine cleavage fluorescence, 3 h; inhibition, % at 50 µM; 47,000 compounds, 6.5% hits
USP8 inh: human USP8 deubiquitinase inhibition; inhibition, % at 20 µM; P40818; 47,000 compounds, 4.2% hits; purified USP8, Ub-rhodamine cleavage fluorescence, 30 min
Active calls of the source: *; i = inactive; . = not tested or not shown. No stated cut-off is given here; in the data, active means inhibition above about 30%; inactive means the rest.

SMILES	USP28 inh	USP30 block	USP17 block	USP8 inh
O=C(/C=C/c1cccc(C(F)(F)F)c1)c1ccoc1	4.5	14.8	18.3	20.8
N#Cc1c(N)nc2c(c1-c1ccco1)CN(Cc1ccccc1)CC2	-251.7	i	-170.6	-13.3
CSc1ccc(C(=O)CC(C)(C)C(=O)O)cc1	11.3	12.7	11.9	17.5
CCn1cc(-c2cc(C(=O)N3CCCC3c3ccc4c(c3)OCCCO4)no2)cn1 (stereo not given)	-5.4	-28.8	-1.4	7.5
O=C(c1ccc(-c2cnn(-c3ccccc3)c2)nc1)N1CCN(c2ccccn2)CC1	3.2	-1.8	-12.4	-3.1
O=C(NCC(c1cccnc1)N1CCc2ccccc2C1)c1ccc(F)cc1 (stereo not given)	-8.2	-42.6	-7.2	8.7
COc1ccc(-n2nnnc2-c2c[nH]c3c(F)cc(F)cc23)cc1	16.1	12.7	4.8	30.6*
COc1ccc(NC(=O)C2[C@@H]3C(=O)N(C4CCCCC4)C(=O)[C@@H]3[C@H]3c4ccccc4C=CN23)cc1 (stereo not given in full)	13.0	-59.9	60.5*	77.7*
CCOC(=O)c1sc2nc(C)nc(NCc3ccccn3)c2c1C	5.2	30.5*	10.7	4.8
O=C(Cn1cc(-c2ccccc2)oc1=O)NCc1ccc(Cl)cc1	26.9	34.6*	40.5*	30.6*
Cc1ccccc1C(=O)N1CCc2c(c(-c3nc(C4CC4)no3)nn2C)C1	4.4	24.0	10.1	15.9
Cc1cccc(NC(=O)Nc2ccccc2OCc2cc(=O)n3cccc(C)c3n2)c1	24.0	29.3	9.2	36.2*
Cc1ccc(NC(=O)Nc2ccccc2OCc2cc(=O)n3cc(C)ccc3n2)cc1	17.7	-2.8	3.6	32.1*
CCc1csc(-c2cn(CC(=O)Nc3cc(C)ccc3C)cn2)n1	-2.1	-65.6	48.9*	38.7*
O=C(Nc1ccc(Cl)cc1)c1nc(-n2cnnc2)ccc1Cl	8.6	16.9	35.8*	-23.5
COc1cc(C(=O)N(Cc2ccccc2)c2nc3ccccc3s2)cc(OC)c1OC	5.8	-10.2	-1.1	-1.4
O=C(Cc1cc(-c2ccccc2)on1)NCc1c(F)cccc1F	27.4	23.1	53.5*	21.4
COc1ccc(CC(=O)N2CCN(c3ccc(-n4cccn4)nn3)CC2)cc1	25.9	33.9*	11.0	22.1
COc1ccc(CC(=O)NCC(c2ccccc2Cl)N2CCCC2)cc1 (stereo not given)	-15.1	-9.1	-33.0	-106.2
NS(=O)(=O)c1ccc(NC(=O)COC(=O)c2sc3cc(F)ccc3c2Cl)cc1	34.0*	40.9*	22.6	37.4*
N=C1C(c2nc3ccccc3s2)=C(O)CN1Cc1cccc(F)c1	-7.1	-48.4	-21.3	0.3
Cc1ccc(C(=O)Nc2ccccc2OCc2cc(=O)n3cc(C)sc3n2)cc1	0.8	23.4	10.1	-7.2
Cc1ccc(Cc2nc(-c3cccc(-c4ccn[nH]4)c3)no2)cc1	45.4*	2.2	10.5	17.5
O=C1N[C@@H]2CN(C(=O)c3ccc(F)cc3)CC[C@H]2CO1	11.1	25.3	7.0	3.4
CCN1c2ccc(S(=O)(=O)N3CCOCC3)cc2N(Cc2c(F)cccc2F)C1C (stereo not given)	-11.5	-82.3	-3.8	-26.4
SMILES	USP28 inh	USP30 block	USP17 block	USP8 inh
C[C@@H](NC(=O)c1ccc2c(c1)OCO2)c1nc2cc(-c3ccccc3F)ncn2n1	13.8	15.2	17.2	2.4
Cc1cc(-c2ccc(S(=O)(=O)Nc3c(C)cccc3C)s2)n[nH]1	-0.4	-5.3	-2.4	-3.5
COC(=O)CN1C(=O)CSc2ccc(S(=O)(=O)NC3CCCc4ccccc43)cc21 (stereo not given)	-3.8	-28.7	-3.0	7.6
Cc1ccc(CNC(=O)Cc2nc(-c3ccccn3)n[nH]2)cc1	-7.8	-5.9	-54.5	-269.3
Nc1cc(C(=O)OCC(=O)N2CCC(Cc3ccccc3)CC2)ccc1Cl	14.2	12.2	5.5	15.9
Cc1nnc(Nc2ccc(C(=O)Nc3c(Cl)cccc3Cl)cc2)c2ccccc12	0.3	-35.7	-15.1	-4.2
COc1ccc(-n2nnc(C(=O)Nc3ccccc3F)c2C)cc1	12.4	25.1	9.9	16.5
Cn1c(=O)n([C@@H](Cc2ccccc2)C(=O)N[C@@H](C(=O)O)c2ccc(O)cc2)c(=O)c2ccccc21	6.4	10.3	23.8	75.1*
Cn1c(=O)c2c(nc3n(CCO)c(-c4ccc(Cl)cc4)cn23)n(C)c1=O	9.6	36.1*	5.5	-10.9
CC(C)(C)n1nc2c(c1-n1cccc1)CN(C(=O)Cn1cnc3ccccc31)C2	-3.5	-59.1	17.6	-14.1
CC1Cc2ccccc2N1S(=O)(=O)c1cccc(C(=O)OCC(=O)Nc2ccc3c(c2)OCO3)c1 (stereo not given)	8.0	-56.9	-3.5	37.5*
COc1ccc2cc(C(C)C(=O)NCc3cccc(NS(N)(=O)=O)c3)ccc2c1 (stereo not given)	20.1	41.8*	6.4	45.5*
Cc1csc(-c2cn(CC(=O)Nc3ccc(C)c(F)c3)cn2)n1	12.9	24.3	-6.7	20.7
O=C(NC1CCCCC1)C(c1ccc(F)cc1)N(Cc1ccccc1)C(=O)CN1C(=O)c2ccccc2S1(=O)=O (stereo not given)	15.2	44.6*	7.2	17.0
O=C1Nc2cc3c(cc2Sc2ccccc21)OCCO3	25.3	59.9*	67.3*	-14.0
CC1CCN(C(=O)c2ccc(CSc3nc4ccncc4n3Cc3ccccc3)cc2)CC1	29.8	24.9	7.8	-2.6
O=C(CCCC(=O)N(c1ccc2c(c1)OCCO2)C(C(=O)NC1CCCCC1)c1ccc(F)cc1)Nc1ccccn1 (stereo not given)	20.6	45.5*	34.5*	58.1*
COc1cc(C(=O)N(Cc2cccc3ccccc23)c2ccccn2)cc(OC)c1OC	0.1	0.4	0.9	2.2
Cc1cc(C)c2c(n1)SCCN2C(=O)CCC(=O)NCc1ccc(F)cc1	-3.4	1.1	-4.5	6.7
Cn1c(N2CCCC(C(=O)NC3CCN(Cc4ccccc4)CC3)C2)cc(=O)n(C)c1=O (stereo not given)	-24.2	-96.3	-26.7	-16.9
Cc1ccc(NC(=O)CC2C(=O)N(CC3CCCO3)c3nc4ccccc4n32)c(F)c1 (stereo not given)	5.7	14.0	4.1	0.0
COc1ccccc1NC(=O)CN=C1NS(=O)(=O)C(c2ccc(F)cc2)=C1C	0.6	-2.6	12.3	6.5
Cn1nccc1CN1CCC2(CC1)Nc1cc(Cl)ccc1C1=NCCN12	-12.4	-38.6	-4.2	6.2
CCc1ccc(-c2cn3ccn(-c4ccccc4OC)c(=O)c3n2)cc1	-7.0	-9.9	2.2	12.9
O=C1OC(C(=O)N2CCN(c3ccc(C(F)(F)F)cn3)CC2)Cc2ccccc21 (stereo not given)	0.0	13.9	42.5*	3.0
Cc1ccc(Cn2c(=O)c3nc(C(=O)Nc4ccc(F)cc4C)nn3c3ccc(C)cc32)cc1	10.8	-81.9	-8.3	16.1
CC(C)OC(=O)c1cc2c(ccn2C)n1Cc1ccc2ccccc2n1	-10.7	-136.9	10.5	56.0*
CCOC(=O)c1cc2c(ccn2C)n1CC(=O)N(Cc1ccc(OC)cc1)c1ccc(F)cc1	-21.3	-199.7	6.2	17.0
COc1ccc(-c2cc(C(F)F)n3ncc(C(=O)NCC4CCCO4)c3n2)cc1 (stereo not given)	.	.	33.5*	0.1
CCN1CCc2nc(NC(=O)CCCOc3ccc(C(C)=O)cc3)sc2C1	12.9	36.1*	44.4*	-22.6
